Each structure is given as a SMILES string. Activity calls are given as the source filed them.

Assay [1] can be described thus: compounds binding Alexa647 anti-His antibody – biochemical, small-molecule microarray, 635 nm fluorescence, artefact control for SMM control protein annotation, primary screen (AID 1128).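 Also: score merges feature fluorescence with signal-to-noise for each printed compound spot.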 To be noted: higher = more signal.
Assay [2] relates to Human papillomavirus type 1a E7 protein (residues 1-88). Kind of assay: HPV1a E7 small-molecule binders, primary screen, biochemical, small-molecule microarray, residues 1-88, 635 nm (AID 1129). To be noted: small-molecule microarray binding, fluorescence 635 nm; higher = more signal.
Assay [3] deals with Focal adhesion kinase 1 (Homo sapiens) (UniProt Q05397). Kind of assay: PTK2 protein binding on printed compound slides – biochemical, small-molecule microarray, 635/667 nm fluorescence, BSA, DTT, primary screen (AID 1130).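 Also: composite of spot emission at 667 nm and signal to noise over triplicate slides.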 To be noted: 635 nm fluorescence, higher = more signal.
Assay [4] deals with Fibrinogen (Alexa647-labelled). Kind of assay: Alexa647-fibrinogen binding to printed small molecules – biochemical, small-molecule microarray, 635/667 nm fluorescence, artefact control for SMM control-protein annotation, profiling panel (AID 1131).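 Also: z-score merges 667 nm fluorescence with per-spot signal-to-noise over triplicate slides.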 To be noted: fibrinogen-A647 binding fluorescence, higher = more signal.
In assay [5] the target is Follistatin (Homo sapiens) (UniProt P19883). Kind of assay: FST protein binding to printed compounds – biochemical, small-molecule microarray, 635/667 nm fluorescence, primary screen (AID 1132). To be noted: 635 nm fluorescence, higher = more signal.
Assay [6] addresses Fibroblast growth factor 2 (Homo sapiens) (UniProt P09038). Put plainly: basic fibroblast growth factor binding to printed compounds – biochemical, small-molecule microarray, 635/667 nm fluorescence, primary screen (AID 1133). To be noted: FGF2, fluorescence 635/667, higher = more signal.
A short description of assay [7]: JC-1 mitochondrial potential readout, lung cancer cells – cell-based, A549, JC-1 fluorescence, basal, 24 h, 100 nL, profiling panel (AID 1138).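 Also: A549 lung adenocarcinoma cells under basal conditions with no added stimulus; test concentration not given here.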 Conditions: higher = more signal.
A further assay has as its system Lefty1. Kind of assay: Lefty1 protein binding to printed compounds – biochemical, small-molecule microarray, 635/667 nm fluorescence, primary screen (AID 1139). Conditions: fluorescence 635/667, higher = more signal.
For assay [8], the system named is wheat germ agglutinin (Triticum aestivum), Alexa647-labelled. Put plainly: Alexa647-WGA lectin binding to printed small molecules – biochemical, small-molecule microarray, 635/667 nm fluorescence, artefact control for SMM control-protein annotation, profiling panel (AID 1140).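 Also: score merges 667 nm feature emission with signal to noise over triplicate slides.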 To be noted: WGA-A647 binding, 635 nm fluorescence, higher = more signal.
For assay [9], the target named is Luciferin 4-monooxygenase (Photinus pyralis) (UniProt P08659). Put plainly: inhibition of purified Photinus pyralis luciferase – biochemical, luminescence, purified enzyme, 2006 set, primary screen (AID 1141).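 Also: cell-free assay with purified firefly luciferase at 100 ng per well in PBS; test concentration not given here.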 Conditions: purified firefly luciferase, SteadyGlo luminescence, 30 min; higher = more signal, called active from +8 up or from −8 down.
The subject of assay [10] is Wnt5a (protein binding on small-molecule microarray). Kind of assay: small molecules binding Wnt5a protein – biophysical, small-molecule microarray, 635/667 nm fluorescence, primary screen (AID 1142).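 Also: fluorescence read at 667 nm with signal to noise per printed feature.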 To be noted: 635 nm fluorescence, higher = more signal.
Assay [11] is described as follows: ATP-based viability of Huh7 replicon cells – cell-based, CellTiter-Glo luminescence, basal, 48 h, cytotoxicity control for HCV replication inhibitor project, primary screen (AID 1143).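 Also: Huh7 hepatoma cells carrying a hepatitis C replication reporter with no stimulus; test concentration not given here.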 To be noted: higher = more signal, called active from +8 up or from −8 down. On the technique in general: A replicon is a self-replicating genome or part of one, used to study replication in cells.

Assay [12] can be described thus: basal CRE-LacZ reporter activity in PC12 – cell-based, unstimulated, primary screen (AID 1145). Conditions: no forskolin, luminescence, 4.5 h, higher = more signal, called active from +8 up or from −8 down.
The nature of assay [13]: forskolin-driven CRE-LacZ activity in PC12 – cell-based, CRE-LacZ reporter, forskolin-stimulated, primary screen (AID 1146).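 Also: PC12 cells with 6xCRE LacZ reporter stimulated by forskolin 10 µM; beta-galactosidase reporter signal reflecting CREB driven transcription.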 Conditions: luminescence, 4.5 h, higher = more signal, called active from +8 up or from −8 down.
Assay [14] has as its target Streptavidin (Streptomyces avidinii) (UniProt P22629). Put plainly: compounds binding control protein streptavidin – biophysical, small-molecule microarray, 635/667 nm fluorescence, artefact control for SMM compound annotation, primary screen (AID 1147).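 Also: signal reflects streptavidin binding to arrayed compounds as a control protein.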 Conditions: higher = more signal.
The nature of assay [15]: probe aInhba binding on compound microarray – biochemical, small-molecule microarray, 635/667 nm fluorescence, primary screen (AID 1148).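 Also: score merges 667nm spot fluorescence with signal-to-noise for antibody binding to printed compounds.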 To be noted: higher = more signal.
The target in assay [16] is Torsin-1A (Homo sapiens) (UniProt O14656). Put plainly: TOR1A wild-type binding on microarray – cell lysate, small-molecule microarray, lysate, 635/667 nm, primary screen (AID 1149). To be noted: COS7 hTOR1A-WT lysate, 635 nm fluorescence, higher = more signal.
For assay [17] the target is unchanged. Kind of assay: torsin A mutant lysate binding on microarrays – cell lysate, small-molecule microarray, COS7 lysate, 635/667 nm fluorescence, primary screen (AID 1150).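 Also: score pools 667 nm emission and signal to noise measuring lysate protein binding.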 Conditions: COS7 hTOR1A mutant lysate, 635 nm fluorescence, higher = more signal.
Assay [18] concerns Sonic hedgehog protein (Shh). Kind of assay: Sonic hedgehog microarray binding compounds – biochemical, small-molecule microarray, 635/667 nm fluorescence, primary screen (AID 1151).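 Also: Shh protein binding to compounds spotted on small-molecule microarray slides; score combines spot fluorescence intensity with signal-to-noise across triplicate slides.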 Conditions: 635 nm fluorescence, higher = more signal.

Follistatin (Homo sapiens), sequence (P19883 whole entry, looked up): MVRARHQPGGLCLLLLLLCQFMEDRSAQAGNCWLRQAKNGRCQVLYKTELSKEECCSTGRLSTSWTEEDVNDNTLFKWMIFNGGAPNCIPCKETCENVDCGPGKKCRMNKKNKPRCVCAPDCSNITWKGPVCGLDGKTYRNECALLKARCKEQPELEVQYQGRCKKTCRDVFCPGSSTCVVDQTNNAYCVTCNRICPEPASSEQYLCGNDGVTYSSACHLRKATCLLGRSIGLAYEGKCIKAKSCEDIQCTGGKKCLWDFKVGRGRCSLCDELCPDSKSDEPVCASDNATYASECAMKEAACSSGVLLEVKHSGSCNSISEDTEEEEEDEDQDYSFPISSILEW
Focal adhesion kinase 1 (Homo sapiens), sequence (Q05397 whole entry, looked up): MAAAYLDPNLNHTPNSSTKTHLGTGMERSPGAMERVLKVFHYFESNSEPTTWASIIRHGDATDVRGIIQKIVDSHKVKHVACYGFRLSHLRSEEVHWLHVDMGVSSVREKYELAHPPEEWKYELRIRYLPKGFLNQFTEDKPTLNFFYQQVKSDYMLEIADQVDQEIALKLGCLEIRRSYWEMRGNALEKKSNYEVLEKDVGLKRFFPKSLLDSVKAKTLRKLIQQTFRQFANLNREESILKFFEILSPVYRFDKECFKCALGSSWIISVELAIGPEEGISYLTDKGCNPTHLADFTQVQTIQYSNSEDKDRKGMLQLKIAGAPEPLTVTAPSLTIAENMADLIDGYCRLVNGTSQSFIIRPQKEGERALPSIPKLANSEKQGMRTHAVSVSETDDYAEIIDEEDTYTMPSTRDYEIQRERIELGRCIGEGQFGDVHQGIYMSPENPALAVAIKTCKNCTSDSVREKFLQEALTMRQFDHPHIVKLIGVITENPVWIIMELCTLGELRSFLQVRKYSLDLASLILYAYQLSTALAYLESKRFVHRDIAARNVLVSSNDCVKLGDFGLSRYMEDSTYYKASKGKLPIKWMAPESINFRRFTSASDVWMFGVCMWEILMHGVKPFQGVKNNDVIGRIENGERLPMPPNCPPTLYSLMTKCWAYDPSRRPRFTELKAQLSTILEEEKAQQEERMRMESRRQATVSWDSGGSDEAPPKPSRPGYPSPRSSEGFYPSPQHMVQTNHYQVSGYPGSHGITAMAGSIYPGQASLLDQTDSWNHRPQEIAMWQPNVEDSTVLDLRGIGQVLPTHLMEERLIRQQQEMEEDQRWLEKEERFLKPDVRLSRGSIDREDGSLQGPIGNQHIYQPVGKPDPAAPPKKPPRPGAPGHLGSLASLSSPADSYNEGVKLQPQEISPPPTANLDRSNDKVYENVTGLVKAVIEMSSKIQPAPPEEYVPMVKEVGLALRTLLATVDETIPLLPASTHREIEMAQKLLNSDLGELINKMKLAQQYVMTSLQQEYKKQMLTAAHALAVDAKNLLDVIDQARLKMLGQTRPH
Streptavidin (Streptomyces avidinii), sequence (P22629 whole entry, looked up): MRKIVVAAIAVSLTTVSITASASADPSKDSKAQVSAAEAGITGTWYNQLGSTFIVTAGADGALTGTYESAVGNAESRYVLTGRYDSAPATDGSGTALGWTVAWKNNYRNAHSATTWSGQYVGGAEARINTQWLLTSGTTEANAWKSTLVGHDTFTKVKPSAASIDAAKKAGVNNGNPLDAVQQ
Luciferin 4-monooxygenase (Photinus pyralis), sequence (P08659 whole entry, looked up): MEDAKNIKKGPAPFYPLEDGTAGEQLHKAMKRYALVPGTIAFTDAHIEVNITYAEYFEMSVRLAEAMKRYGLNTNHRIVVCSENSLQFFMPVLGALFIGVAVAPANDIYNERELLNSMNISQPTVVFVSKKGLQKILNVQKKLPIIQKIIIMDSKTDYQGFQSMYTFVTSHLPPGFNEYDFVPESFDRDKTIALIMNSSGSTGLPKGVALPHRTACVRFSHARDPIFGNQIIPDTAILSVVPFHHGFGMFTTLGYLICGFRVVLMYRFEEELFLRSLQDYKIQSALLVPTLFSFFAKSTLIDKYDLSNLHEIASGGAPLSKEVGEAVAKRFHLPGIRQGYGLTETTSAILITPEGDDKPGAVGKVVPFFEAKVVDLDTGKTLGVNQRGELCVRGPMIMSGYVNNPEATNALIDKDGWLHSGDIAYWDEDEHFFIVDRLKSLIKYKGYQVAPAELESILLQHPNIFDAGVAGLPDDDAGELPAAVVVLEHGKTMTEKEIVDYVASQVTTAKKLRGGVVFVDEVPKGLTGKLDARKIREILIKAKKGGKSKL
Torsin-1A (Homo sapiens), sequence (O14656 whole entry, looked up): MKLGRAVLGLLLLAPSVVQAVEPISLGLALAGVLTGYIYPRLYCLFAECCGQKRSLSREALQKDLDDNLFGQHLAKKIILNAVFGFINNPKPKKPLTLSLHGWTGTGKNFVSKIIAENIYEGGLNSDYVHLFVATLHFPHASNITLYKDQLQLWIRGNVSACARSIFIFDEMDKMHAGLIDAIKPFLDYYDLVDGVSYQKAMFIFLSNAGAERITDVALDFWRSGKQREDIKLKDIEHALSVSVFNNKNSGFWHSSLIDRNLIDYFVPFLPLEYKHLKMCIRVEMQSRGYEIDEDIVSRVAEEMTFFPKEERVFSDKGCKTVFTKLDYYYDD
Fibroblast growth factor 2 (Homo sapiens), sequence (P09038 whole entry, looked up): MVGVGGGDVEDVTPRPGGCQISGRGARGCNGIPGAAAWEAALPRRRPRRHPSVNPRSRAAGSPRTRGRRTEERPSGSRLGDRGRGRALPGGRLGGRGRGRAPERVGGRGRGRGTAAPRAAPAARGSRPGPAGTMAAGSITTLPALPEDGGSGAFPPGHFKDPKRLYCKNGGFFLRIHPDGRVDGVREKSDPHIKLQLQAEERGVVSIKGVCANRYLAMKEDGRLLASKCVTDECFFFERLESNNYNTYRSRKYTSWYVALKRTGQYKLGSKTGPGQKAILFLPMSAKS

Consider `CO[C@H]1O[C@H](CO)[C@@H](OC(=O)Nc2ccccc2)[C@H](OC(=O)Nc2ccc3c(c2)OCO3)[C@@H]1OC(=O)Nc1ccc2c(c1)OCO2`, for which the composite z-score in [1] is 2.53; in [2], 1.2; in assay [3], 1.02; in [4], 0.771; in assay [5], 0.87; in assay [6], 0.0385. In addition, the composite z-score was 0.563 in the assay with Lefty1; 1.21 in assay [8]; 0.328 in assay [10]; 0.232 in [14]; -0.0079 in assay [15]; 0.433 with Torsin-1A (Homo sapiens) [16]. In addition, the composite z-score worked out at 0.876 in the assay with Torsin-1A (Homo sapiens) [17] and 0.599 in assay [18]. In addition, the z-score in assay [7] is 1.18; in assay [9] it was -5.6 (inactive); in [11], -3.67 (inactive); in assay [12] it was 0.185 (inactive); in assay [13], -2.4 (inactive).
As for `CO[C@H]1COC(=O)CC=C[C@H](C)[C@@H](OC)COC(=O)CC=C[C@@H]1C`, the composite z-score in assay [1] is 0.245; in assay [2] it was -1.11; in assay [3] it was -0.415; in [4], -0.706; in assay [5], 0.956; in assay [6], 1.29. The composite z-score in the assay on Lefty1 was 0.817; in [8] it was -0.991; in assay [10], 0.27; in assay [14], -0.538; in [15] it was -0.227; with Torsin-1A (Homo sapiens) [16], 2.03. Also, the composite z-score with Torsin-1A (Homo sapiens) [17] is 0.621; in [18], 1.32. Further, the z-score was 1.35 in assay [7]; -1.38 (inactive) in [9]; -0.909 (inactive) in assay [11]; 0.786 (inactive) in [12]; -0.0885 (inactive) in assay [13].
For `C=CCC(OC(C)=O)[C@@H]1[C@@H](N(Cc2ccc(-c3ccccc3)cc2)C(=O)c2ccc(C)cc2)c2cc(OCCCO)ccc2N1C(=O)c1ccc(-c2ccccc2)cc1` (stereo not given in full), the composite z-score is -0.958 in [1]; 0.438 in assay [2]; 0.248 in [3]; -0.195 in [4]; 0.217 in [5]; 0.0217 in [6]. Further, the composite z-score was -0.166 in the assay with Lefty1; 0.258 in assay [8]; 0.504 in [10]; 0.0598 in assay [14]; 0.0884 in [15]; -0.0824 in the assay with Torsin-1A (Homo sapiens) [16]. Besides, the composite z-score with Torsin-1A (Homo sapiens) [17] came to 0.119; in assay [18], 0.0223. Further, the z-score in assay [7] is 2.98; in assay [9], -1.81 (inactive); in assay [11], -1.62 (inactive); in assay [12], 1.73 (inactive); in assay [13], -0.782 (inactive).
In the case of `CCCNC(=O)[C@@H]1c2ccccc2C(=O)N(Cc2cc(F)cc(C(F)(F)F)c2)[C@H]1c1ccc(CO)cc1`, the composite z-score in assay [1] was 2.1; in assay [2], 1.14; in [3], 0.674; in assay [4], 0.62; in assay [5], 1.41; in assay [6] it was 0.587. The composite z-score turned out to be 1.58 with Lefty1; 0.628 in [8]; 0.411 in assay [10]; 0.568 in assay [14]; 0.157 in [15]; 0.528 with Torsin-1A (Homo sapiens) [16]. Moreover, the composite z-score with Torsin-1A (Homo sapiens) [17] was 0.457; in assay [18], 1.93. For the same compound, the z-score in assay [7] was 1.74; in assay [9], -0.747 (inactive); in assay [11], -2.08 (inactive); in [12], -0.529 (inactive); in [13], -1.53 (inactive).
Consider `O=C1OCCC=C[C@H]2OC34C=CCN(Cc5ccccc5)C(=O)[C@H]3N(CCO)C(=O)[C@@H]4C12` (stereo not given in full), for which the composite z-score in assay [1] is -0.954; in assay [2], -1.18; in assay [3] it was -0.616; in assay [4] it was -1.89; in assay [5], -1.21; in [6], -0.379. The composite z-score with Lefty1 was -0.705; in assay [8] it was -2.09; in assay [10], -0.17; in assay [14], -0.88; in assay [15], -0.285; with Torsin-1A (Homo sapiens) [16] it was -0.42. In addition, the figures for the composite z-score (with Torsin-1A (Homo sapiens) [17]; in [18]) were -0.261 and -0.127, respectively. For the same compound, the z-score is 0.252 in [7]; -0.678 (inactive) in assay [9]; -4.38 (inactive) in assay [11]; -0.899 (inactive) in assay [12]; -0.894 (inactive) in [13].
